Only some compounds are listed: those with a hit (about 2.4% of all), similar ones and a draw of the others.
D2 ag-1: activates the human D2 dopamine receptor | P14416 | DiscoveRx PathHunter D2 beta-arrestin, luminescence, 90 min; 100% = 57 uM dopamine signal | activation, % (no concentration beside the values) | hit rate 0.084% among 360,000 | AID 624465; in the data active = activation above about 40%; inconclusive = between about 15% and that limit
Target sequence (P14416 whole entry, looked up): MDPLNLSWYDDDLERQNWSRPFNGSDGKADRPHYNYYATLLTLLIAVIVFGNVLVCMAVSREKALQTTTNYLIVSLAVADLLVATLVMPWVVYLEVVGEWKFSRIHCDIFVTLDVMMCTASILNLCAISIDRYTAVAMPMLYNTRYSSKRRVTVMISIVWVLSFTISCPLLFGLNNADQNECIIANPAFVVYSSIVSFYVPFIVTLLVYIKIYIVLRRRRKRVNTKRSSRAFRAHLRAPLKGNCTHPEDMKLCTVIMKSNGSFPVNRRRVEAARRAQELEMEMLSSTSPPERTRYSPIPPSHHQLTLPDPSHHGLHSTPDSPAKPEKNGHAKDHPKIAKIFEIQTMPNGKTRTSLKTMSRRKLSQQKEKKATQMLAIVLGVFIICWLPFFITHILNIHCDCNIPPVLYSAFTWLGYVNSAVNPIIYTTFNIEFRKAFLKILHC
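Agonist mode: compounds alone added to overnight-plated D2 PathHunter cells for 90 min at 37 C, with 57 uM final dopamine (EC100) defining full response. Beta-arrestin recruitment detected by chemiluminescent reagent, read after 1 h at ambient temperature.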
D2 PAM-1: positively modulates the human D2 dopamine receptor allosterically; hit rate 0.34% among 340,000; HEK293 T-REx D2, calcium flux, EC20 dopamine potentiation; potentiation, % at 10 µM; P14416;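 active = potentiation over 3 SD above the plate norm, cut at about 30% in these data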; also: 0% is about no effect
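Primary screen. Calcium kinetics in induced HEK293 T-REx D2 cells: compound pre-addition 180 s, EC20 dopamine, 180 s more.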
D2 antagonist: D2 dopamine receptor (human) antagonism. P14416. HEK293 TREx D2 cells, calcium flux, dopamine EC80. inhibition, % at 10 µM. hit rate 2% among 340,000. AID 485344; in the data active = inhibition above about 30%; inactive = below that, where a call was filed; also: 0% is about no effect
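Dopamine at EC80 is the agonist stimulus; test compounds precede it by 180 s. Calcium flux read kinetically in a force-coupled, inducible HEK293 T-REx D2 cell line.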
D2 ag-2: activates the human D2 dopamine receptor. HEK293 T-REx D2 cells, calcium flux agonist mode. activation, % at 2 µM. hit rate 0.53% among 340,000. AID 485358;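 active = activation over 3 SD above normal in the single-dose calcium agonist read, cut at about 30% in these data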; also: 0% is about no effect
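Agonism scored from kinetic calcium signal (1 read/sec, 180 s) following compound pin transfer, after a 10 s baseline. Cells: HEK293 Trex line expressing inducible D2 receptor coupled to calcium, dye-loaded after overnight culture at 30 C.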
D2 PAM-2: positive allosteric modulators of human D2 dopamine receptor; potentiation, % (concentration not given with the values); DiscoveRx D2 beta-arrestin cells, luminescence, 90 min; 100% = 57 uM dopamine signal; P14416; hit rate 0.23% among 360,000; AID 624464; in the data active = potentiation above about 50%; inconclusive = mostly about 30% to 49%
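D2 cells co-treated with compound plus 50 nM dopamine (EC20) for 90 min at 37 deg C to detect potentiation. Beta-arrestin recruitment was read as enzyme-fragment luminescence after 1 h at ambient temperature. Full response was set by 57 uM dopamine.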
The depositor's hits bear a star.

How did CCN(CC)c1ccc(/C=C/C(=O)C2C(=O)C=C(C)OC2=O)cc1 (centres undefined) do in these assays?
D2 ag-1: -1; D2 antagonist: 50*; D2 ag-2: 83*; D2 PAM-2: -1

How did O=c1cc(-c2ccco2)nc(SCc2cccc(Cl)c2)[nH]1 do in these assays?
D2 ag-1: 5; D2 PAM-1: 0; D2 antagonist: -1; D2 ag-2: 0; D2 PAM-2: 54*

Results for COc1ccccc1NC(=O)c1ccc2c(c1)nnn2C ?
D2 ag-1: -6; D2 PAM-1: 3; D2 antagonist: 71*; D2 ag-2: 0; D2 PAM-2: -2

What do the screens show for `COc1ccc(NC(=O)c2ccc3c(c2)OCO3)cc1Cl`?
D2 ag-1: -4; D2 PAM-1: -9; D2 antagonist: 39*; D2 ag-2: 0; D2 PAM-2: -15

How did COc1cc(N=c2ssnc2Cl)cc(OC)c1 do in these assays?
D2 ag-1: -8; D2 PAM-1: 35*; D2 antagonist: 10; D2 ag-2: -2; D2 PAM-2: -12

Results for CCOc1cc(CNc2ccc(N3CCN(C(C)=O)CC3)cc2)cc(Br)c1OC ?
D2 ag-1: 13; D2 PAM-1: 15; D2 antagonist: -13; D2 ag-2: 1; D2 PAM-2: 74*

What do the screens show for `Cc1n[nH]c(C)c1CCC(=O)N/N=C/c1cccc([N+](=O)[O-])c1`?
D2 ag-1: -1; D2 PAM-1: 11; D2 antagonist: 46*; D2 ag-2: 3; D2 PAM-2: -6

What do the screens show for `CCN(CC(=O)Nc1cc(Cl)ccc1C)C(=O)Cc1sc(C)nc1-c1ccc(F)cc1`?
D2 ag-1: -5; D2 PAM-1: -42; D2 antagonist: 75*; D2 ag-2: 0; D2 PAM-2: -2

How did CC1CCc2c(sc(NC(=O)c3cc(-c4cccc(Cl)c4)on3)c2C(N)=O)C1 (centres undefined) do in these assays?
D2 PAM-1: -10; D2 ag-2: 0

How did Cc1cc(C(F)(F)F)nn1-c1nc(-c2ccccc2)cc(C(F)(F)F)n1 do in these assays?
D2 PAM-1: 8; D2 ag-2: 1

How did COc1ccccc1CNS(=O)(=O)c1c(C(=O)N2CCCCC2)c(C)n(C)c1C do in these assays?
D2 ag-1: -4; D2 PAM-1: 10; D2 antagonist: 30*; D2 ag-2: 0; D2 PAM-2: -13

How did Cc1ccc(NC(=O)CSc2nc3[nH]c(=O)cc(O)c3s2)c(Br)c1 do in these assays?
D2 ag-1: -3; D2 PAM-1: 24; D2 antagonist: 59*; D2 ag-2: -1; D2 PAM-2: 0

What do the screens show for `COc1ccc(S(=O)(=O)NCCS(=O)(=O)N2CCN(c3ccccc3F)CC2)cc1`?
D2 PAM-1: -4; D2 ag-2: 5

Results for CCCN1CCC2(CC1)NC(C(=O)O)Cc1c2[nH]c2ccccc12 (centres undefined) ?
D2 ag-1: 1; D2 PAM-1: 21; D2 antagonist: -8; D2 ag-2: 1; D2 PAM-2: 0

How did c1ccc(-c2ccccc2OCCCN2CCCCCC2)cc1 do in these assays?
D2 ag-1: 1; D2 PAM-1: -23; D2 antagonist: 56*; D2 ag-2: -2; D2 PAM-2: -12

What do the screens show for `CN(C)CC/C=C1\c2ccccc2COc2ccccc21`?
D2 ag-1: -5; D2 PAM-1: -25; D2 antagonist: 51*; D2 ag-2: 1; D2 PAM-2: -34

Results for Cc1ccc(C(O)c2ncc(-c3cccc(C(F)(F)F)c3)[nH]2)cc1F (centres undefined) ?
D2 ag-1: -1; D2 PAM-2: -18

What do the screens show for `CC1(C(=O)NS(=O)(=O)c2ccc(Br)cc2)CCN1C(=O)CCc1cccs1` (centres undefined)?
D2 ag-1: 4; D2 PAM-2: 3

Results for O=C(CN1CCCCC1)Nc1ccc(C(F)(F)F)cc1Cl ?
D2 ag-1: -2; D2 PAM-1: -1; D2 antagonist: -29; D2 ag-2: -1; D2 PAM-2: 1

How did CN(C)S(=O)(=O)c1cccc(NC(=S)N2CCc3ccccc32)c1 do in these assays?
D2 ag-1: 0; D2 PAM-1: 10; D2 antagonist: -9; D2 ag-2: 0; D2 PAM-2: 9

What do the screens show for `CCOc1ccc(-c2nnc3n2N=C(c2ccc(OC)cc2)CS3)cc1`?
D2 ag-1: 1; D2 PAM-1: 9; D2 antagonist: 19; D2 ag-2: 1; D2 PAM-2: -2

How did CCOCCCNS(=O)(=O)c1ccc2c(c1)OCCO2 do in these assays?
D2 ag-1: 0; D2 PAM-1: -1; D2 antagonist: -1; D2 ag-2: 0; D2 PAM-2: -3

How did CCCCN(C(=O)C(C)Oc1ccc(Br)cc1)c1c(N)n(CC(C)C)c(=O)[nH]c1=O (centres undefined) do in these assays?
D2 ag-1: -2; D2 PAM-1: 10; D2 antagonist: -6; D2 ag-2: 0; D2 PAM-2: 4

What do the screens show for `Cc1cc(=O)n2[nH]c(C)c(-c3ccc(Cl)cc3)c2n1`?
D2 ag-1: -1; D2 PAM-1: -26; D2 antagonist: 46*; D2 ag-2: -2; D2 PAM-2: -24

What do the screens show for `CCCCCn1c(CCCNC(=O)c2ccccc2)nc2ccccc21`?
D2 PAM-1: -15; D2 ag-2: -1

How did Cc1ccsc1C1NC(=O)c2ccccc2N1 (centres undefined) do in these assays?
D2 ag-1: 1; D2 PAM-1: 33*; D2 antagonist: -9; D2 ag-2: 1; D2 PAM-2: -15

How did Cc1ccc(C)c(N2CCN(S(=O)(=O)c3ccc(F)c(C(=O)Nc4ccc(Cl)cc4Cl)c3)CC2)c1 do in these assays?
D2 PAM-1: -10; D2 ag-2: 0

What do the screens show for `OC(CNCC1CCCO1)COc1ccc(OCC(O)CNCC2CCCO2)cc1` (centres undefined)?
D2 ag-1: -2; D2 PAM-1: 43*; D2 antagonist: -7; D2 ag-2: 0; D2 PAM-2: -17

How did CCN1C(=S)SC(=O)C1=C1C=C(C)OC(C)=C1 do in these assays?
D2 ag-1: -1; D2 PAM-1: 4; D2 antagonist: 57*; D2 ag-2: 2; D2 PAM-2: -1

What do the screens show for `COc1ccc(C(CNC(=O)c2cccc(S(=O)(=O)Nc3ccccc3OC)c2)N2CCCC2)cc1` (centres undefined)?
D2 ag-1: 0; D2 PAM-1: -29; D2 antagonist: -8; D2 ag-2: 1; D2 PAM-2: -34

How did CC1=C(C(=O)Nc2ccccc2)C(c2ccc(O)cc2)n2nc(-c3ccc(Cl)cc3)nc2N1 (centres undefined) do in these assays?
D2 PAM-1: 5; D2 ag-2: 1

Results for O=C1O/C(=C/c2ccccc2)c2ccccc21 ?
D2 ag-1: 2; D2 PAM-1: 0; D2 antagonist: -2; D2 ag-2: -1; D2 PAM-2: 19

What do the screens show for `N#Cc1ccc(-c2cccs2)nc1SCc1ccc(Cl)cc1Cl`?
D2 PAM-1: -5; D2 ag-2: 0
